Results on twelve compounds are retold here after ChEMBL document CHEMBL2218924, “A broad activity screen in support of a chemogenomic map for kinase signalling research and drug discovery” (Biochem J, 2013).

Assay [1] addresses T1, Testis-specific serine/threonine-protein kinase 2 (Homo sapiens) (UniProt Q96PF2).
T1 sequence (whole entry): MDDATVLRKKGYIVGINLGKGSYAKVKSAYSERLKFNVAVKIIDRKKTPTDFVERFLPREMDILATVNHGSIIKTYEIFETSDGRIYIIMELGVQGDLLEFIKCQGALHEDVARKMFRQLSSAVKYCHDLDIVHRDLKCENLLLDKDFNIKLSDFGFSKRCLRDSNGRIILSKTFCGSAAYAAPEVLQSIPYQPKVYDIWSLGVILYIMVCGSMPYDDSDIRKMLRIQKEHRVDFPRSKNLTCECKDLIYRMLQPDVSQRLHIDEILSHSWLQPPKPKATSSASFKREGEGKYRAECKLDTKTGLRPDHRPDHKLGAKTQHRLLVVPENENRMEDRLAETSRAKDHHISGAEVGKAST
The settings on record: at 1 µM.

Assay [2] deals with T2, Tyrosine-protein kinase Mer (Homo sapiens) (UniProt Q12866).
T2 sequence (whole entry): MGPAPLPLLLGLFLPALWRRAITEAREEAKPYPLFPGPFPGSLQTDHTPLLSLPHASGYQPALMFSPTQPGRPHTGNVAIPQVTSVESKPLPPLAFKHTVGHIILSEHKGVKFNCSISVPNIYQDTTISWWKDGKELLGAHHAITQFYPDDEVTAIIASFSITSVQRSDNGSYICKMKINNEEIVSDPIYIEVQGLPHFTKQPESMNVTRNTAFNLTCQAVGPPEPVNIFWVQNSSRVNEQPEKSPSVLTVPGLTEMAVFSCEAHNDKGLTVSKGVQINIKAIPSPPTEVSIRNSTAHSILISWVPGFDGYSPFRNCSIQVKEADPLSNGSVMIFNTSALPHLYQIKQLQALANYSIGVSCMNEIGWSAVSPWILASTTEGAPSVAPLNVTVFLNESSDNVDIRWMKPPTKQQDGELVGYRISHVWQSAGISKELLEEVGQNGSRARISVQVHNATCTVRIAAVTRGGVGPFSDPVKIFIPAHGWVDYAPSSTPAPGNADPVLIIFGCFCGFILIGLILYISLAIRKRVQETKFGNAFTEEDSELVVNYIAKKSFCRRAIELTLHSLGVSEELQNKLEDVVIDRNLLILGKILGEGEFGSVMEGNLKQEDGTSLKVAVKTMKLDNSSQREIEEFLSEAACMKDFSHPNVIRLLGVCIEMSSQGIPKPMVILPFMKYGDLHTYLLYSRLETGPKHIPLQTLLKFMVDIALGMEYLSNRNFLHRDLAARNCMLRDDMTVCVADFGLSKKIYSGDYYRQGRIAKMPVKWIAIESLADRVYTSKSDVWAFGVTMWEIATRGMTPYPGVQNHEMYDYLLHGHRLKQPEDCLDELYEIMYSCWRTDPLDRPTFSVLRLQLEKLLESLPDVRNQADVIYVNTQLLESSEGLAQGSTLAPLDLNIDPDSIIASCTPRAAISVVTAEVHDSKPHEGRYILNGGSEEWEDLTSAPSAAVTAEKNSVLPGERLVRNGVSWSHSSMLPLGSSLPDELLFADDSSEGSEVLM
The settings on record: at 1 µM.

Assay [3] deals with T2, Tyrosine-protein kinase Mer (Homo sapiens). The following applies: at 10 µM.
Assay [4] concerns the target Hepatocyte growth factor receptor (Homo sapiens) (UniProt P08581). The following applies: at 1 µM.
Assay [5] shares this target. The settings on record: at 10 µM.
Assay [6] deals with MAP kinase-interacting serine/threonine-protein kinase 2 (Homo sapiens) (UniProt Q9HBH9). The settings on record: at 1 µM.
MAP kinase-interacting serine/threonine-protein kinase 2 (Homo sapiens), sequence (Q9HBH9 whole entry, looked up): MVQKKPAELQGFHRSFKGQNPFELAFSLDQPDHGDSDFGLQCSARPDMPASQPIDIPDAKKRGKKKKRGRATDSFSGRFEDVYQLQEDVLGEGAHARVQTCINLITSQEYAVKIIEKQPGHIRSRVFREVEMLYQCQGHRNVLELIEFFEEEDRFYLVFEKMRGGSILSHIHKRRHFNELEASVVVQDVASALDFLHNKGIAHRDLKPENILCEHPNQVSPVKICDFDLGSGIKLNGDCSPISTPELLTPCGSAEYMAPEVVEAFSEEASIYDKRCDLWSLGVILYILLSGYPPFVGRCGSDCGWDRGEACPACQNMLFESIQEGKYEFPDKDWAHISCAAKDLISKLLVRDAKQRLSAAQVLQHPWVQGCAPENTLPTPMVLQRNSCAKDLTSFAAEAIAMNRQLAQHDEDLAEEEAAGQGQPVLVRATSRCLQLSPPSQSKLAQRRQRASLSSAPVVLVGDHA
Assay [7] shares this target. The settings on record: at 10 µM.
The target in assay [8] is T3, Muscle, skeletal receptor tyrosine-protein kinase (Homo sapiens) (UniProt O15146).
T3 sequence (whole entry): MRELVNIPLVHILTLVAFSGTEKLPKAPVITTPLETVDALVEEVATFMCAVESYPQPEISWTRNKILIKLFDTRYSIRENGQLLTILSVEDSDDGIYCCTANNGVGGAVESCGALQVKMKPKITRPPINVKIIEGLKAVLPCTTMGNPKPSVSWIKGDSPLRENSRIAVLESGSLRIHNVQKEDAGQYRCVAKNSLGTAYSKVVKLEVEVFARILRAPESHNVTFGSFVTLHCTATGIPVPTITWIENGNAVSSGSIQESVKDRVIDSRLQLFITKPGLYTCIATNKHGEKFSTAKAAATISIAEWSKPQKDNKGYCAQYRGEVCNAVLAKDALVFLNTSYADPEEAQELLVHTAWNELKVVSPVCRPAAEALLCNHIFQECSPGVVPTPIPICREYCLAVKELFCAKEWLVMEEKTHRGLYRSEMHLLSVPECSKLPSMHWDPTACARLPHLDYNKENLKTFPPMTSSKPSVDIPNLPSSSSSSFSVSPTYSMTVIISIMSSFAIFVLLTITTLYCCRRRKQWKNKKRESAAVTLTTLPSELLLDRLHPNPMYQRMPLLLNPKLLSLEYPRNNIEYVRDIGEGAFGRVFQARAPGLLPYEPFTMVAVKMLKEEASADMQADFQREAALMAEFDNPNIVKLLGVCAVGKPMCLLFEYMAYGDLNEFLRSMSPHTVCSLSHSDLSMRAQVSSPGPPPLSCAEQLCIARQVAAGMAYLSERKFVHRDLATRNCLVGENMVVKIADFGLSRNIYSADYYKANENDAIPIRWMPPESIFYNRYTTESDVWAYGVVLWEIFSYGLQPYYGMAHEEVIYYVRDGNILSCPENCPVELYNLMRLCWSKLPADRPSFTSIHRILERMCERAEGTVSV
The following applies: at 1 µM.

In assay [9] the target is T3, Muscle, skeletal receptor tyrosine-protein kinase (Homo sapiens). The settings on record: at 10 µM.
Assay [10] has as its target T4, Serine/threonine-protein kinase Nek11 (Homo sapiens) (UniProt Q8NG66).
T4 sequence (whole entry): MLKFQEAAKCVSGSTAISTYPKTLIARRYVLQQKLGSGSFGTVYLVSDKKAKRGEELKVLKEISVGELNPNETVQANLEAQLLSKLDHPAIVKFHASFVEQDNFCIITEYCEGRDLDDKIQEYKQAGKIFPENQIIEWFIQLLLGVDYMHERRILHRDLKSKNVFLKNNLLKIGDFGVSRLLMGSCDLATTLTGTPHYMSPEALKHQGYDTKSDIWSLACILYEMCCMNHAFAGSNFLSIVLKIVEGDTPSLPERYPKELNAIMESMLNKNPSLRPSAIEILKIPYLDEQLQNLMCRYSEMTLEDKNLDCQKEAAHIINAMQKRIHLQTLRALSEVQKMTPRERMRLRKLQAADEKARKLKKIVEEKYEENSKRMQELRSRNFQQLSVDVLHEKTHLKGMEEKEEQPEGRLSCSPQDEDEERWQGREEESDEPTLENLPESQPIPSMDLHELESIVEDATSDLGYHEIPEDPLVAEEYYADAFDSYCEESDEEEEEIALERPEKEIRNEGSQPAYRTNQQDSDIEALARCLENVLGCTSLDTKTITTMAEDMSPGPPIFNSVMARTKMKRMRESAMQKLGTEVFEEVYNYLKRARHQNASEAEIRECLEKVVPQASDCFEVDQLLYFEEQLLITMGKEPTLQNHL
The settings on record: at 1 µM.

Assay [11] concerns the target T4, Serine/threonine-protein kinase Nek11 (Homo sapiens). The following applies: at 10 µM.
Assay [12] addresses T5, Serine/threonine-protein kinase Nek2 (Homo sapiens) (UniProt P51955).
T5 sequence (whole entry): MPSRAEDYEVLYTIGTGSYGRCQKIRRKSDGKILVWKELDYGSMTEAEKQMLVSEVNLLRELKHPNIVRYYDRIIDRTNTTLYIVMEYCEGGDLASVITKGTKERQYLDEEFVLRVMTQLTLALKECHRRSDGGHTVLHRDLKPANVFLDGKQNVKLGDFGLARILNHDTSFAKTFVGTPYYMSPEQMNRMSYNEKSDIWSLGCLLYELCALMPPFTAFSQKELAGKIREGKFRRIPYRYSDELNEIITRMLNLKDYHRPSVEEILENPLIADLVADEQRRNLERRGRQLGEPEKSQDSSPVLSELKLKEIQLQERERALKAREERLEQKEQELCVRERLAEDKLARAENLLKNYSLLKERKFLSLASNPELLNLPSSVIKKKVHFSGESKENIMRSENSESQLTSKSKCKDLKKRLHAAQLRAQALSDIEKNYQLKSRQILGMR
The following applies: at 1 µM.

For assay [13], the target named is T5, Serine/threonine-protein kinase Nek2 (Homo sapiens). The following applies: at 10 µM.
The target in assay [14] is T6, Serine/threonine-protein kinase Nek3 (Homo sapiens) (UniProt P51956).
T6 sequence (whole entry): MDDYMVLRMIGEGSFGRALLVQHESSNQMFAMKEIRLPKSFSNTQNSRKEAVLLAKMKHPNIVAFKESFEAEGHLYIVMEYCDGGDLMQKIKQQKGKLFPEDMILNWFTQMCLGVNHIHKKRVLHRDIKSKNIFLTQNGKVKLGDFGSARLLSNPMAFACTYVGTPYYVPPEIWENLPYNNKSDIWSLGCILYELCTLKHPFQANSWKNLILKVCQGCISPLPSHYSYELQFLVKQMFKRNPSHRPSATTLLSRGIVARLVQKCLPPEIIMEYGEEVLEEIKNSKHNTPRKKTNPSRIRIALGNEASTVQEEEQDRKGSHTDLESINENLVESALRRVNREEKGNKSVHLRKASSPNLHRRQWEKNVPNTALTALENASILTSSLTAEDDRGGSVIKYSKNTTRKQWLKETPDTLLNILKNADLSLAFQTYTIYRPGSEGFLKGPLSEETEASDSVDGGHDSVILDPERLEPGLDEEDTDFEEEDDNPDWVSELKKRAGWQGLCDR
The settings on record: at 1 µM.

Assay [15] deals with T6, Serine/threonine-protein kinase Nek3 (Homo sapiens). The following applies: at 10 µM.
Assay [16] has as its target Serine/threonine-protein kinase tousled-like 2 (Homo sapiens) (UniProt Q86UE8). The following applies: at 1 µM.
Assay [17] shares this target. The settings on record: at 10 µM.
Assay [18] concerns the target T7, Testis-specific serine/threonine-protein kinase 1 (Homo sapiens) (UniProt Q9BXA7).
T7 sequence (whole entry): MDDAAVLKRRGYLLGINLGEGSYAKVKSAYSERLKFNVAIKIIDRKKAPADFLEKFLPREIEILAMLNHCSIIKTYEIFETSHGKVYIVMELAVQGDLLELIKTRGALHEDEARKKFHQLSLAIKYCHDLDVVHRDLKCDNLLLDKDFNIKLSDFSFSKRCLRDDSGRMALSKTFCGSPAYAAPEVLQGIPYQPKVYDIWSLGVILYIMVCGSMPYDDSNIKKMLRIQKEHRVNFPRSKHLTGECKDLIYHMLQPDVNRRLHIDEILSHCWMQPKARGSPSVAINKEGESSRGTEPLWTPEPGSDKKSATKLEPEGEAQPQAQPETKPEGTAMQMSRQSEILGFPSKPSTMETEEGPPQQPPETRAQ
The following applies: at 1 µM.

Assay [19] deals with T7, Testis-specific serine/threonine-protein kinase 1 (Homo sapiens). The settings on record: at 10 µM.
For assay [20], the target named is T1, Testis-specific serine/threonine-protein kinase 2 (Homo sapiens). The following applies: at 10 µM.

SMILES strings stand for the structures.

Serine/threonine-protein kinase tousled-like 2 (Homo sapiens), sequence (Q86UE8 whole entry, looked up): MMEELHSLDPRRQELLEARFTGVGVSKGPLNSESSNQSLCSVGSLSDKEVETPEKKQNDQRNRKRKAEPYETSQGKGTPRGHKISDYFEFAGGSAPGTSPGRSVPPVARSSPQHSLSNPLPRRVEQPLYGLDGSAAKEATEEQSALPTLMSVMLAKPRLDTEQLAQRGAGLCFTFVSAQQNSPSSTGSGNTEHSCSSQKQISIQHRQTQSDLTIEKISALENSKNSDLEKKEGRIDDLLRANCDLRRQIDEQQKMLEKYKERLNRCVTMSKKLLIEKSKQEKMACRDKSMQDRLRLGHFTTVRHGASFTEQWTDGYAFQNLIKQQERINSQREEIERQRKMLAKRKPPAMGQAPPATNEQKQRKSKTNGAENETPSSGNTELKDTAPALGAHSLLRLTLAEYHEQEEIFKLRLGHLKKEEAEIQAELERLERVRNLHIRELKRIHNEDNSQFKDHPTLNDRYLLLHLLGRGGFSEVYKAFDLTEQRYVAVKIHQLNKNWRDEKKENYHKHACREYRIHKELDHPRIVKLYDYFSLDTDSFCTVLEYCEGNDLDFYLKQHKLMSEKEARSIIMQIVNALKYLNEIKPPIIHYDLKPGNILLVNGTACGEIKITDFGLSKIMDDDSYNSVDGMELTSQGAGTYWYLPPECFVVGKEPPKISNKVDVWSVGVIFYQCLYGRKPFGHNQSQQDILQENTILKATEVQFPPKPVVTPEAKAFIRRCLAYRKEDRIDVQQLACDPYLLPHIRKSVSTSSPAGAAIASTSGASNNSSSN
Hepatocyte growth factor receptor (Homo sapiens), sequence (P08581 whole entry): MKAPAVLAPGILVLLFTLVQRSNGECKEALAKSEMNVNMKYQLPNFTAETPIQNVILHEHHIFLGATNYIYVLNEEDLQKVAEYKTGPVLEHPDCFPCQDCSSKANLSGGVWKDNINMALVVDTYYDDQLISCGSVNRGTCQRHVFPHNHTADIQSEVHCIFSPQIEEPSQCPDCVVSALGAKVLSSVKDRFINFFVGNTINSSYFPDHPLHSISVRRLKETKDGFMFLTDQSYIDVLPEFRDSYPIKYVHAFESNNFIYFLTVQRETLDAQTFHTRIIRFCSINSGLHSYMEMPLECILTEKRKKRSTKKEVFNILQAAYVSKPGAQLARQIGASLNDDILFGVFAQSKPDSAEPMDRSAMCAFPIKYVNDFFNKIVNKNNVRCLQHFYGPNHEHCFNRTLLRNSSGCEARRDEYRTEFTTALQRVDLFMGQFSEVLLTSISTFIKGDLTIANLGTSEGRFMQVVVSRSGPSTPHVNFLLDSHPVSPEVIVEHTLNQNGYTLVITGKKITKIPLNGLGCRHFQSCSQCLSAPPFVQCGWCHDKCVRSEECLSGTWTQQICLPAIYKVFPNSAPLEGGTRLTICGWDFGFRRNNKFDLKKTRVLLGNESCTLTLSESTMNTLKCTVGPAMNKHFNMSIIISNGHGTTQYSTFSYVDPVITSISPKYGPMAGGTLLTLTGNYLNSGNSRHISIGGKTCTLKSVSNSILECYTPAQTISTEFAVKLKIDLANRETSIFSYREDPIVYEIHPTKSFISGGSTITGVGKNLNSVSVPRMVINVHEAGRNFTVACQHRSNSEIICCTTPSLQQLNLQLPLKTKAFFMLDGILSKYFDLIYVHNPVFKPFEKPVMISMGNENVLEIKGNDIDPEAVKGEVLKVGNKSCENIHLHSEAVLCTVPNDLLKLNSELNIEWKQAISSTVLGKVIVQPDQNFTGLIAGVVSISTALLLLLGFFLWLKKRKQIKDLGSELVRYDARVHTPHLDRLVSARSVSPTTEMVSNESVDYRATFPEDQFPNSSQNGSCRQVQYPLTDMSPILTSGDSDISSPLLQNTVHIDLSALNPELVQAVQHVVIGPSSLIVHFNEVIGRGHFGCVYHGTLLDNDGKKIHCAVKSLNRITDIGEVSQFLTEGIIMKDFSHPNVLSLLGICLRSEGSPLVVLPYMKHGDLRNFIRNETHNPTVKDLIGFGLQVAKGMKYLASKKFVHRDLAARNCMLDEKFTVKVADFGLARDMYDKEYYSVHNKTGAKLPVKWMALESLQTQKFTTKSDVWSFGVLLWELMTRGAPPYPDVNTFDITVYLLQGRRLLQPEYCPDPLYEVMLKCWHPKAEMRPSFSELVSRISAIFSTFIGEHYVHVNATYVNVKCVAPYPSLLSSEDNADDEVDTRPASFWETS

By residual activity is commonly meant the signal under treatment as a percentage of the control signal. As to `CC(C)(C)n1nc(Cc2cccc3ccccc23)c2c(N)ncnc21`, the residual activity in [1] was found to be 104%.

In the case of `COc1cc(OC)c(/C=C2\C(=O)Nc3ccccc32)c(OC)c1`, the residual activity is 95% in assay [2]; 93% in [3]; 103% in [4]; 94% in assay [5]; 99% in assay [6]; 96% in assay [7]. The residual activity in assay [8] stood at 88%; in [9], 78%; in [10], 43%; in assay [11], 61%; in assay [12], 90%; in [13], 91%. The residual activity in [14] worked out at 80%; in [15], 96%; in assay [16] it was 91%; in assay [17], 85%; in assay [18] it was 92%; in assay [19] it was 91%. The residual activity in assay [1] was determined as 102%; in assay [20], 99%.

Regarding `CN[C@@H]1C[C@H]2O[C@@](C)([C@@H]1OC)n1c3ccccc3c3c4c(c5c6ccccc6n2c5c31)C(=O)NC4`, the residual activity came to 105% in assay [14], 67% in assay [15], 1% in assay [16] and 1% in [17].

Regarding `O=C1NC(=O)c2cc(Nc3ccc(F)cc3)c(Nc3ccc(F)cc3)cc21`, in [1], the residual activity was 91%.

For `O=C1NC(=O)c2c1c1c3ccccc3[nH]c1c1[nH]c3cc(Br)ccc3c21`, the residual activity in [1] came out at 102%.

Consider `O=C(O)/C=C/c1cc(Br)c(Br)c(Br)c1Br`, for which, in [1], the residual activity is 96%.

Turning to `COc1cc2ncnc(Nc3ccc(OCc4ccccc4)cc3)c2cc1OC`, the residual activity in assay [2] came out at 64%; in assay [3] it was 49%; in [4], 87%; in assay [5] it was 87%; in assay [6] it was 90%; in assay [7], 68%. Also, the residual activity stood at 118% in [8]; 77% in assay [9]; 99% in assay [10]; 101% in assay [11]; 101% in assay [12]; 113% in [13]. Also, the residual activity in [14] is 90%; in assay [15], 80%; in assay [16], 115%; in assay [17], 96%; in assay [18], 104%; in assay [19], 90%. Also, the residual activity in [1] came out at 107%; in assay [20], 102%.

With `O=C1Nc2ccc(Cl)cc2/C1=C/c1cc(Cl)c(O)c(Cl)c1`, the residual activity in assay [1] is 76%.

With `COc1cc2ncnc(Nc3ccc(NC(=O)c4ccccc4)cc3)c2cc1OC`, the residual activity in [1] turned out to be 106%.

Take `NC(=O)Nc1sc(-c2ccc(F)cc2)cc1C(N)=O`: the residual activity in [1] turned out to be 88%.

Take `N/C(=N\[N+](=O)[O-])N/N=C\c1ccc(-c2cccc([N+](=O)[O-])c2)o1`: the residual activity was determined as 93% in [8]; 91% in [9]; 73% in assay [10]; 72% in assay [11]; 74% in [14]; 93% in [15]. Further, the residual activity is 95% in assay [16], 90% in assay [17], 91% in [1] and 80% in assay [20].

Regarding `O=C1c2ccccc2-c2nc3nnnn3nc21`, the residual activity in assay [2] came to 124%; in assay [3], 103%; in [4] it was 127%; in assay [5] it was 133%; in assay [6], 100%; in assay [7], 75%. Also, the residual activity in assay [8] came to 131%; in assay [9], 105%; in [14], 116%; in [15] it was 102%.
